Experiment [1] relates to TRPC4 beta (transient receptor potential cation channel C4), mouse. The experiment in a line: activators of mouse TRPC4 channel, confirmation, cell-based, Fluo4 calcium, HEK293 TRPC4beta/mu-opioid, duplicates, 10 µM (AID 2426;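 active means fluorescence ratio normalized to control raised more than 50% in primary screen plus both repeat runs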;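 on activation: percent rise of integrated ratio over buffer wells lacking compound which define 0%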). Particulars: Fluo4 calcium fluorescence, at 10 µM; active compounds read high.
Experiment [2] deals with transient receptor potential cation channel C4 beta (TRPC4), mouse. Briefly: activators of mouse TRPC4 channel, confirmation, cell-based, second round, Fluo4, HEK293 TRPC4beta/mu-opioid, 1 µM (AID 2461;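 active means primary screen active and over 50% activation in each of two duplicate runs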;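 on activation: 0% = wells without test compound as baseline of integrated fluorescence ratio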). To be noted: Fluo4 calcium fluorescence, at 1 µM; active compounds read high.
The test system of experiment [3] is TRPC4 (transient receptor potential cation channel C4 beta), mouse. Briefly: positive allosteric modulators of mouse TRPC4, confirmation, cell-based, second round, Fluo-4, HEK293 TRPC4beta/mu-opioid, 1 µM (AID 2554;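 active means primary screen hit whose fluorescence ratio, in both repeats, exceeds the weak agonist control mean by 3 SD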). To be noted: DAMGO EC20, Fluo-4 calcium flux, at 1 µM; active compounds read high.
Experiment [4] has as its system TRPC4 beta (transient receptor potential cation channel C4), mouse. Briefly: positive allosteric modulators of mouse TRPC4, confirmation, cell-based, Fluo-4, HEK293 TRPC4beta/mu-opioid (AID 2555;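 active means primary screen hit whose calcium fluorescence ratio, in both repeats, exceeds the weak agonist control mean by 3 SD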). Particulars: DAMGO EC20, Fluo-4 calcium flux, at 10 µM; active compounds read high.
Experiment [5] deals with Short transient receptor potential channel 4 (Mus musculus) (UniProt Q9QUQ5). Briefly: inhibitors of mouse TRPC4 channel, confirmation, cell-based, Fluo4, HEK293 TRPC4beta/mu-opioid (AID 2636). To be noted: DAMGO, Fluo4 calcium flux, at 10 µM; active compounds read high.
The target is the same in experiment [6]. Briefly: inhibitors of mouse TRPC4 channel, confirmation, cell-based, second round, Fluo4, HEK293 TRPC4beta/mu-opioid, 1 µM (AID 2637;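 active means calcium signal ratio cut to more than 3 SD under the fully stimulated control mean yet still positive, in both repeats and the primary screen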). Particulars: Fluo4 calcium flux, DAMGO, at 1 µM; active compounds read high.
The target is the same in experiment [7]. Briefly: TRPC4 positive allosteric modulators, dose response, cell-based, HEK293 TRPC4/mu-opioid, Fluo-4 calcium, EC20 DAMGO (AID 434941;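 active means earlier screen potentiator hit that boosts the TRPC4 ion channel at some dose, with a dose response; inactive means no potentiation, no dose response, or not a prior hit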;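 further: calcium entry triggered by an EC20 dose of DAMGO at the co-expressed mu-opioid receptor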).
The target is the same in experiment [8]. The experiment in a line: mouse TRPC4 channel inhibitors, dose response, cell-based, HEK293 TRPC4/mu-opioid, Fluo-4 calcium (AID 434942;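 active means primary screen inhibitor hit that blocks the TRPC4 channel at some tested dose, yielding a dose curve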).
Experiment [9] addresses Short transient receptor potential channel 6 (Mus musculus) (UniProt Q61143). Briefly: inhibition of mouse TRPC6 channel, confirmation, selectivity assay for TRPC4 inhibitor project, cell-based, HEK293, membrane potential dye, duplicate (AID 434948;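 active means active in primary screen and both duplicates, each dropping signal beyond three positive-control SD with fluorescence still positive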). To be noted: HEK293 TRPC6, membrane potential dye fluorescence, at 10 µM, stimulated with maximal-effect acetylcholine; active compounds read high.

For experiment [10] the target is unchanged. The experiment in a line: activation of mouse TRPC6 channel, confirmation, selectivity assay for TRPC4 activator project, cell-based, HEK293, membrane potential dye, duplicate (AID 434950;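 active means membrane potential signal rise above negative control mean plus 3 SD in both duplicates, also active in the earlier TRPC4 screen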;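 on activation: 0% = buffer only wells and 100% = acetylcholine maximal-effect wells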). Particulars: HEK293 TRPC6, membrane potential fluorescence, at 10 µM; active compounds read high.
Experiment [11] has the same target. The experiment in a line: TRPC6 potentiation by TRPC4 potentiator hits, confirmation, selectivity assay for TRPC4 potentiator project, HEK293 cells, membrane potential dye, duplicate (AID 434952;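 active means compound raising the membrane signal above positive-control mean plus 3 SD in both repeats, and a primary screen hit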). Particulars: HEK293 TRPC6, membrane potential dye fluorescence, at 10 µM, maximal acetylcholine added after compound; active compounds read high.
For experiment [12], the target named is Short transient receptor potential channel 4 (Mus musculus) (UniProt Q9QUQ5). The experiment in a line: calcium flux activators in TRPC4/5HT1a cells, counter-screen for TRPC4 activator project, cell-based, second counter screen, HEK293 TRPC4/5HT1a, Fluo-4 (AID 434977;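 active means calcium signal rise above buffer-control mean plus 5 SD in both duplicates, and also a hit in the primary screen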;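 on activation: plate controls were assay buffer for no effect and maximal serotonin response for full effect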). Particulars: Fluo-4 calcium flux, at 10 µM; active compounds read high.
Experiment [13] can be described thus: calcium flux inhibitors in TRPC4/5HT1a cells, confirmation, counter-screen for TRPC4 inhibitor project, cell-based, second counter screen, HEK293 TRPC4/5HT1a, Fluo-4 (AID 434978;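 active means primary screen active whose calcium signal fell more than 3 SD beyond the full-serotonin control mean in both duplicate plates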;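 further: serotonin given first at submaximal then at maximal dose after compound preincubation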). Particulars: Fluo-4 calcium flux, at 10 µM, serotonin added to trigger calcium flux; active compounds read high.
The test system of experiment [14] is TRPC4 (mouse), co-expressed with 5HT1a in HEK293. The experiment in a line: calcium flux potentiators in TRPC4/5HT1a cells, confirmation, counter-screen for TRPC4 potentiator project, cell-based, second counter screen, HEK293 TRPC4/5HT1a, Fluo-4 (AID 434979;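 active means signal rise over 3 SD above mean of control wells given weak agonist, in both repeats and first screen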). To be noted: Fluo-4 calcium flux, at 10 µM, serotonin added at its EC20 dose; active compounds read high.
Experiment [15] can be described thus: calcium flux activation in mu-opioid HEK293 cells, confirmation, counter-screen for TRPC4 activator project, cell-based, HEK293 mu-opioid receptor line (AID 449723;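 active means hit in primary screen, with calcium signal over 5 SD above buffer well mean in both duplicates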;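 further: counter screen cells carry the mu-opioid receptor alone and lack TRPC4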). Particulars: Fluo-4 calcium fluorescence, at 10 µM; active compounds read high.
Experiment [16] in a line: calcium flux enhancement in mu-opioid HEK293 cells, confirmation, counter-screen for TRPC4 allosteric potentiator project, cell-based, HEK293 mu-opioid receptor line (AID 449724;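 active means calcium signal rise more than 3 SD above the low-dose agonist control mean, in both duplicate plates and the primary screen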). Particulars: Fluo-4 calcium flux, at 10 µM, compound added before EC20 DAMGO stimulus; active compounds read high.
Experiment [17] concerns the target Short transient receptor potential channel 4 (Mus musculus) (UniProt Q9QUQ5). Briefly: mouse TRPC4 channel activators, dose response, cell-based, HEK293 TRPC4/mu-opioid, Fluo-4 calcium (AID 434937;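 active means primary screen activator hit with a dose response curve and TRPC4 channel activation at any tested dose; inactive means no activation, no dose response, or not a primary hit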).

The record followed here is PubChem BioAssay.

SMILES strings stand for the structures. For part of these data: Potency and affinity values are given separately. The source made the active and inactive calls.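 How the source made its calls, unless noted: active means calcium signal cut by more than 3 SD below the full-agonist control yet still positive, in both repeats and the earlier primary screen; inactive means the rest.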

Short transient receptor potential channel 6 (Mus musculus), sequence (Q61143 whole entry, looked up): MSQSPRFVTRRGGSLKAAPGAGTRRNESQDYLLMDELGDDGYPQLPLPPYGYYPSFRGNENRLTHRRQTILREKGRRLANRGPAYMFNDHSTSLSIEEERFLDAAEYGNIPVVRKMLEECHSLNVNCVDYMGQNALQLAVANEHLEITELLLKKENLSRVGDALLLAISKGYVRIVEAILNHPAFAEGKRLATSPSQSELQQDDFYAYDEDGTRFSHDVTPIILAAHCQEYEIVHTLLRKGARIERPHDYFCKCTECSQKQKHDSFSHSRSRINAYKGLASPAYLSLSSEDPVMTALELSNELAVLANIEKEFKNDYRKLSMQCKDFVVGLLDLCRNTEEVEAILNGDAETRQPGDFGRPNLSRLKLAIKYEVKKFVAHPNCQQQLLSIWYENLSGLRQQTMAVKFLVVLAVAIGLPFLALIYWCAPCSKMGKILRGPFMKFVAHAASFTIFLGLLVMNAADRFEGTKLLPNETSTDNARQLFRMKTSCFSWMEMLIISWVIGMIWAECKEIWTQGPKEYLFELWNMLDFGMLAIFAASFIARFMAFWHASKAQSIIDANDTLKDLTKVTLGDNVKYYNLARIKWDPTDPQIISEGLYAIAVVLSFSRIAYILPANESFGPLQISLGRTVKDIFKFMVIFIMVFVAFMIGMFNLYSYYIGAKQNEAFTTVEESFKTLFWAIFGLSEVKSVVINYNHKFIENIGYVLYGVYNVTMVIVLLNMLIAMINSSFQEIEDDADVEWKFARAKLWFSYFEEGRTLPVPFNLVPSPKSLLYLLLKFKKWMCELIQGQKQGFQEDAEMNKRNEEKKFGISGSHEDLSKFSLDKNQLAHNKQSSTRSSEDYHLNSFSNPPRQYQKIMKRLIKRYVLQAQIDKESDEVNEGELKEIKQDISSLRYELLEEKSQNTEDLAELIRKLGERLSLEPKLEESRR
Short transient receptor potential channel 4 (Mus musculus), sequence (Q9QUQ5 whole entry, looked up): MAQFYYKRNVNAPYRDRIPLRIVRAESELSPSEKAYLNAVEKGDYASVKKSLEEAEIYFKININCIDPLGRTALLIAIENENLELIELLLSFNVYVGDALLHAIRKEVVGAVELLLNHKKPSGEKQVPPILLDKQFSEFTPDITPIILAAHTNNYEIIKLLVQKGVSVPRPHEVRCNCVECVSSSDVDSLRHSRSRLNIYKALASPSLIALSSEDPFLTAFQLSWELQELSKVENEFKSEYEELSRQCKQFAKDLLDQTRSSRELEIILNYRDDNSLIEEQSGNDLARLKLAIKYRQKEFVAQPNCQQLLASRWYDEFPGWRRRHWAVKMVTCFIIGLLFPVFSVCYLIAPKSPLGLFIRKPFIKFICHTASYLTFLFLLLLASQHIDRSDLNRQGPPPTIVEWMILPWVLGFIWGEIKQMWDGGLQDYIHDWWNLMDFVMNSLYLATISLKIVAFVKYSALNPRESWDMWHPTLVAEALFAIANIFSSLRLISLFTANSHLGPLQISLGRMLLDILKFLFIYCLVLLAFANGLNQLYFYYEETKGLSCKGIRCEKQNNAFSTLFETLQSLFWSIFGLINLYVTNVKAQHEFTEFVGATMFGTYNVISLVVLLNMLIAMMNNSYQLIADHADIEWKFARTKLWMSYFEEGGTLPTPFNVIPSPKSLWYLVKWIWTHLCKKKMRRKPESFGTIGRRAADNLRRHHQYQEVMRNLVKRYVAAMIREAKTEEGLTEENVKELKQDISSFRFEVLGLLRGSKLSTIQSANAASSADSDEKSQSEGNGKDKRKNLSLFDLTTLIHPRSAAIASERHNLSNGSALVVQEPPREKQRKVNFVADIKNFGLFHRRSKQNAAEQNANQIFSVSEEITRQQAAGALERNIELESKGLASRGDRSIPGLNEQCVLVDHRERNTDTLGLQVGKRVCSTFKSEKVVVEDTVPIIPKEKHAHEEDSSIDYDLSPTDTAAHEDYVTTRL

As to `CN(C)CCCN(C(=O)c1ccc(Cl)s1)c1nc2cc3c(cc2s1)OCO3`, the activation in [1] is 63% (active). Moreover, the outcome in experiment [2], in experiment [3], in experiment [4], in experiment [5], in [6] and in experiment [7] was inactive. In addition, the result in experiment [8], in experiment [9], in experiment [10], in [11], in [12] and in experiment [13] was inactive. For the same compound, the result in [14], in experiment [15] and in [16] was inactive.
Turning to `Cc1ccc(Cn2c(=N)c(C(=O)NC3CCCC3)cc3c(=O)n4ccccc4nc32)cc1`, in experiment [1], the activation is 206% (active). For the same compound, the outcome in experiment [2], in [4], in experiment [5], in [6], in [17] and in experiment [8] was inactive. The outcome in experiment [9], in [10], in experiment [11], in experiment [12], in experiment [13] and in [15] was inactive. In addition, in [16], the result was inactive. Further, the potentiation in experiment [3] was 8% (active); in experiment [14], 41.6% (active).
In the case of `CN(C)CCCN(C(=O)c1ccc(S(=O)(=O)N2CCCCCC2)cc1)c1nc2c(F)cc(F)cc2s1`, in experiment [1], the activation was 133% (active). For the same compound, the result in [2], in [3], in [4], in experiment [5], in [6] and in experiment [7] was inactive. The outcome in [8], in experiment [9], in [10], in experiment [11], in experiment [12] and in experiment [13] was inactive. For the same compound, the outcome in [14], in experiment [15] and in experiment [16] was inactive.
Consider `COC(=O)NCC(c1ccc2c(c1)OCO2)N1CCN(c2ccccc2)CC1` (stereo not given), for which the results for the activation in experiment [1], in experiment [2] and in [10] were 201% (active), 99% (active) and 33% (active), respectively. The outcome in experiment [3], in experiment [4], in experiment [5], in experiment [6], in experiment [7] and in experiment [8] was inactive. The compound was classed as inactive in [9], in [11], in [12], in experiment [13], in experiment [14] and in experiment [15]. For the same compound, in experiment [16], the result was inactive.
As to `O=C(NCC(c1cccs1)N1CCOCC1)c1ccc(Cl)c([N+](=O)[O-])c1` (stereo not given), the values for the activation in experiment [1] and in experiment [12] were 135% (active) and 21.6% (active), respectively. Moreover, the outcome in experiment [2], in [3], in experiment [4], in [5], in experiment [6] and in experiment [7] was inactive. Moreover, the result in experiment [8], in experiment [9], in [10], in [11], in [13] and in experiment [14] was inactive. Moreover, the outcome in experiment [15] and in [16] was inactive.
For the compound `O=C(Nc1ccc(Cl)cc1)N1CCC(c2nc(-c3cccs3)no2)CC1`, the values for the activation in experiment [1] and in [12] were 158% (active) and 46.6% (active), respectively. Moreover, the result in experiment [2], in [3], in experiment [4], in experiment [5], in experiment [6] and in experiment [7] was inactive. Further, the outcome in experiment [8], in experiment [9], in [10], in [11], in experiment [13] and in experiment [14] was inactive. Further, the result in experiment [15] and in experiment [16] was inactive.
With `Clc1cc(Cl)cc(C2=NC(Cc3ccccc3)CO2)c1` (stereo not given), the activation in [1] is 110% (active); in experiment [10], 25% (active); in experiment [12], 30.6% (active). In addition, the result in [2], in experiment [3], in experiment [4], in [5], in experiment [6] and in experiment [7] was inactive. Besides, the outcome in experiment [8], in experiment [9], in [11], in [13], in [14] and in experiment [15] was inactive. In addition, the result in experiment [16] was inactive.
In the case of `Cc1ccc(C)c(NC(=S)NCC(c2ccccc2)N(C)C)c1` (stereo not given), the activation in experiment [1] was 260% (active); in experiment [2] it was 127% (active); in [10], 49% (active); in [12], 93.2% (active). Also, the result in [3], in experiment [4], in experiment [5], in experiment [6], in experiment [7] and in [8] was inactive. For the same compound, the result in [9], in experiment [11], in experiment [13], in experiment [14], in experiment [15] and in [16] was inactive.
For `Cc1ccc2[nH]c3c(N4CCc5ccccc5C4)ncnc3c2c1`, the result in experiment [1], in [2], in experiment [3], in experiment [4], in [5] and in [6] was inactive. The outcome in experiment [7], in experiment [8], in experiment [9], in [10], in experiment [11] and in [12] was inactive. The outcome in experiment [13], in [14], in experiment [15] and in experiment [16] was inactive.
For the compound `O=C(NCc1ccccc1)C1=C[C@H](c2ccccc2)C[C@H](OCc2ccc(CO)cc2)O1`, the activation in experiment [1] is 300% (active); in experiment [10], 27% (active); in experiment [12], 178% (active). The result in experiment [2], in experiment [3], in [4], in experiment [5], in [6] and in experiment [7] was inactive. In addition, the result in [8], in experiment [9], in experiment [11], in [13], in experiment [14] and in experiment [15] was inactive. For the same compound, the result in experiment [16] was inactive.
On to `O=C(c1sc2ccccc2c1Cl)N(Cc1ccccc1)C1CCS(=O)(=O)C1` (stereo not given), for which the result in [1], in [2], in experiment [3], in experiment [4], in experiment [5] and in experiment [6] was inactive. Also, the result in [7], in experiment [8], in [9], in [11], in experiment [12] and in experiment [13] was inactive. Further, the outcome in experiment [14], in experiment [15] and in experiment [16] was inactive. The activation in experiment [10] was 36% (active).
With `CNCCOc1ccc(Cl)c(Cl)c1`, the activation in [1] was 81% (active); in experiment [2], 54% (active); in [10], 39.5% (active); in experiment [12], 24.9% (active). Also, the potentiation is 44% (active) in experiment [3], 23% (active) in [4] and 24% (active) in [14]. The outcome in [5], in [6], in experiment [7], in [8], in [9] and in experiment [11] was inactive. Moreover, the outcome in experiment [13], in experiment [15] and in experiment [16] was inactive.
For the compound `CCc1cc(OCCN(C)C)ccc1Cl`, the activation in [1] is 93% (active); in [10], 39.5% (active); in [12], 19.9% (active). For the same compound, the outcome in experiment [2], in experiment [4], in experiment [5], in experiment [6], in experiment [7] and in experiment [8] was inactive. The call in [9], in [11], in experiment [13], in [15] and in [16] was inactive. For the same compound, the potentiation was 47% (active) in experiment [3] and 37.3% (active) in experiment [14].
For `CCCCN(CC)CCNC(=O)c1ccc2c(Cl)c3c(nc2c1)CCC3`, the figures for the activation in experiment [1], in experiment [2] and in experiment [12] were 166% (active), 142% (active) and 92.3% (active), respectively. Further, the outcome in [3], in experiment [4], in experiment [5], in experiment [6], in experiment [7] and in [8] was inactive. In addition, the compound was classed as inactive in experiment [9], in experiment [10], in [11], in experiment [13], in experiment [14] and in [15]. In addition, the result in [16] was inactive.
Take `NC(N)=NN=C1CCCCCCCCCCC1`: the activation is 95% (active) in [1], 32.5% (active) in experiment [10], 32.2% (active) in experiment [12] and 24.9% (active) in experiment [15]. For the same compound, the result in experiment [2], in experiment [3], in [4], in experiment [5], in [6] and in [7] was inactive. Further, the result in experiment [8], in experiment [9], in experiment [11], in experiment [13], in [14] and in [16] was inactive.
